PPARg SRC3 recr: agonists of human PPARgamma SRC-3 coactivator recruitment. activation, % at 8 µM. 0.26% of 200,000 active. P37231. AID 731. biochemical PPARgamma/SRC-3 coactivator recruitment assay; in the data active means activation above about 23%;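 further: 0% = DMSO and 100% = reference agonist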
Target sequence (P37231 whole entry, looked up): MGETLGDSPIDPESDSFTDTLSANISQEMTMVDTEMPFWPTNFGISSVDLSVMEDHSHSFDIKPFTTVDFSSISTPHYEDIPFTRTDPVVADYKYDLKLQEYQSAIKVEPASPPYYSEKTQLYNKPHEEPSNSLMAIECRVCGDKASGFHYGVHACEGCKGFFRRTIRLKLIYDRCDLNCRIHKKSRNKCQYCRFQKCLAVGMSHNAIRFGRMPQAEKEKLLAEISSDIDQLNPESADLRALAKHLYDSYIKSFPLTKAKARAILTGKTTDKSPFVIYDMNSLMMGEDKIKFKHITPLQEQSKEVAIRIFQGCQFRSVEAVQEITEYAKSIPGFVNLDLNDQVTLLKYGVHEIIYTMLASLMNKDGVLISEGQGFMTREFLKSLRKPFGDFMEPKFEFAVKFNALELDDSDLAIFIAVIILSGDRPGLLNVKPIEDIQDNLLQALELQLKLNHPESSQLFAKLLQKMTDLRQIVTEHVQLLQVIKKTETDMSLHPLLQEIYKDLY
PPARg SRC-1 ag: PPARgamma-driven SRC-1 recruitment agonism; PPARgamma-SRC-1 coactivator recruitment biochemical assay; 0.41% of 200,000 active; activation, % at 8 µM; AID 631; P37231; in the data active means activation above about 19%;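 further: 0% = DMSO and 100% = reference agonist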
SRC1 TRFRET art: TR-FRET artefact, counter-screen to PPARgamma/SRC-1 agonist assay. TR-FRET ratio at 8 µM. TR-FRET detection artefact counter-screen, emission ratio; active compounds read high. 0.34% of 99,000 active; in the data active means TR-FRET ratio above about 2300
TR-FRET SRC-2 ct: TR-FRET artefact, counter-screen to PPARgamma/SRC-2 agonist assay. active compounds read high. TR-FRET ratio at 8 µM. 0.4% of 200,000 active. AID 1049
SRC3 TRFRET art: counter-screen for PPARgamma SRC-3 recruitment agonists: TR-FRET artefact. PPARgamma/SRC-3 format; active compounds read high. TR-FRET ratio at 8 µM. 0.39% of 99,000 active
PPARg SRC2 recr: promotes SRC-2 coactivator recruitment by human PPARgamma | 0.34% of 200,000 active | activation, % at 8 µM | P37231 | AID 1032 | PPARgamma LBD-SRC-2 recruitment, biochemical; in the data active means activation above about 22%;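 further: 0% = vehicle and 100% = reference agonist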
PPARg SRC2 ag: confirmation of agonists of SRC-2 recruitment by human PPARgamma. 52% of 790 active. biochemical SRC-2 recruitment by PPARgamma. activation, % at 8 µM. AID 1297. shares compounds with PPARg SRC3 recr; in the data active means activation above about 22%;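 further: 0% = vehicle alone and 100% = reference agonist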
PPARg SRC1 conf: human PPARgamma SRC-1 recruitment agonism, confirmation; AID 1300; activation, % at 8 µM; PPARgamma–SRC-1 coactivator recruitment biochemical assay; shares compounds with PPARg SRC3 recr; 43% of 790 active; in the data active means activation above about 20%;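 further: 0% = vehicle wells and 100% = reference agonist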
PPARg SRC3 ag: confirmation of agonists of SRC-3 recruitment by human PPARgamma. shares compounds with PPARg SRC3 recr. biochemical PPARgamma-SRC-3 coactivator recruitment, agonist mode. activation, % at 8 µM. 29% of 790 active. AID 1301; in the data active means activation above about 24%;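 further: 0% = vehicle wells and 100% = reference agonist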
The depositor's hits bear a star; nt = no result given. An excerpt weighted towards active compounds, which were near 0.9% of everything screened. Unless noted, no stated cut-off is given here; in the data, active means TR-FRET ratio above about 2000; inactive means the rest.

SMILES	PPARg SRC3 recr	PPARg SRC-1 ag	SRC1 TRFRET art	TR-FRET SRC-2 ct	SRC3 TRFRET art	PPARg SRC2 recr	PPARg SRC2 ag	PPARg SRC1 conf	PPARg SRC3 ag
COC(=O)c1c(NC(=S)Nc2ccc(CC(=O)O)cc2)sc(C)c1C	10	22*	2214	1741	1747	11	50*	36*	31*
CCCn1c(NC(=O)c2ccc(F)cc2)nc2ccccc21	3	-1	1892	1479	1516	2	nt	nt	nt
COc1ccccc1NS(=O)(=O)c1cccc(NC(=O)c2sc3ccccc3c2Cl)c1	8	22*	2434*	2161*	2458*	17	13	10	4
O=C(Oc1c(Br)cc(Br)c2cccnc12)N1CCCCC1	5	29*	2129	1691	1960	15	11	5	7
COc1ccc(NC(=O)NN(C(=O)c2ccccc2)C(C)(C)C)cc1	5	-4	1646	1730	1381	9	nt	nt	nt
O=C(Nc1cccc(NC(=O)c2ccc(Br)o2)n1)c1ccc(Br)o1	12	19*	nt	1847	nt	14	6	3	2
NC1=Nc2cccc3cccc1c23	11	-2	2026	1771	1406	6	nt	nt	nt
CC1CCCN(C(=O)C2CCN(S(=O)(=O)c3cccc4cccnc34)CC2)C1 (configuration not stated)	8	9	nt	1663	nt	11	nt	nt	nt
O=C1C(=O)c2ccc(-c3ccccc3)cc2-c2ccccc21	-3	1	nt	1525	nt	-3	nt	nt	nt
COc1ccc(-c2nnc(SCC(=O)c3[nH]c(C)c(C(C)=O)c3C)o2)cc1	0	19*	nt	1621	nt	9	4	1	3
O=C(c1cc2c(s1)-c1ccccc1OC2)N1CCN(c2ccccc2)CC1	11	19*	nt	2061*	nt	21	22	19	12
CN(CCC#N)S(=O)(=O)c1ccc2[nH]cc(C(=O)NCCc3ccccc3)c(=O)c2c1	2	1	2048	1357	1648	6	nt	nt	nt
COc1ccc(-c2nnc(Nc3ccc(S(=O)(=O)Nc4nccs4)cc3)c3ccccc23)cc1	47*	55*	2204	1729	1895	18	35*	25*	24*
CC(C)Cn1c(N2CCN(CC(=O)Nc3ccc(Cl)cc3)CC2)nc2ccccc21	3	-1	1907	1565	1589	3	nt	nt	nt
CCCNCc1cc(OC)c(OCc2ccccc2)cc1Br	-3	-5	1837	1538	1289	-3	nt	nt	nt
O=C(Nc1ccccc1)c1sc(N2CCOCC2)nc1-c1ccccc1	7	6	2033	1762	1655	13	nt	nt	nt
CCC(C)NS(=O)(=O)c1ccc(OCC(=O)NCc2cccnc2)cc1 (configuration not stated)	2	6	nt	1304	nt	8	nt	nt	nt
Cc1ccc(S(=O)(=O)c2c(CO)c(-c3ccccc3)nn2C)cc1	34*	17	1892	1327	1207	10	11	16	18
Cc1ccc(-n2c(O)c(C=Nc3ccccc3-c3n[nH]c(=S)[nH]c3=O)c3ccccc3c2=O)cc1C	23*	24*	2325*	2174*	2203*	24*	44*	33*	28*
COc1ccc(S(=O)(=O)Nc2ccc3c(c2)OCO3)cc1C	19	4	nt	1864	nt	24*	3	-3	0
COCc1cc(C)nc2sc3c(=O)oc(C)nc3c12	3	20*	nt	1809	nt	13	7	2	1
O=C(COC(=O)c1ccc(Cl)s1)c1ccc[nH]1	7	11	1863	1677	1421	22*	3	3	7

Screening results: PubChem, The Scripps Research Institute Molecular Screening Center
